Where “and” joins values, the source holds several entries; their conditions need not be identical. Equal values may be shown once. The source holds several records for some structures; these can differ, active in one and inactive in another. Calls of active or inactive are those of the source. Rule for the calls, unless noted: active = hit-call score of the fitted dose curve at least 0.9, where 1 is the maximum; inactive = score below 0.9.
Legend:
[1] = read-out: TIMP metallopeptidase inhibitor 2 (TIMP2), TIMP2 (gene 7077); test: BSK_hDFCGF_TIMP2: BioMAP Diversity Plus: hDFCGF Assay for TIMP metallopeptidase inhibitor 2 (TIMP2) Biomarker Activity (AID 2284289); conditions: primary human foreskin fibroblasts
Summary of the method: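 Primary human foreskin fibroblasts in the hDFCGF system, dosed for 24 h; TIMP-2 level measured by ELISA, fitted in the positive direction against DMSO; cytotoxicity checked in parallel by sulforhodamine B total protein staining.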

[2] = BSK_IMphg_SRB: Viability Assessment in the BioMAP Diversity Plus: IMphg Assay (AID 2284292); conditions: primary human endothelial cells with macrophages;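 note: measured one day after compound addition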
Summary of the method: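 Human venular endothelial cells with macrophages, 24 h after chemical dosing; total protein by 0.1% SRB staining after 10% TCA fixation, read at 560 nm. Positive-direction fitting versus DMSO baseline.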

[3] = read-out: Macrophage colony-stimulating factor (MCSF), CSF1 (gene 1435); test: BSK_IMphg_MCSF: BioMAP Diversity Plus: IMphg Assay for Macrophage colony-stimulating factor (MCSF) Biomarker Activity (AID 2284293); conditions: primary human endothelial cells with macrophages
Summary of the method: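 Co-culture of human venular endothelial cells and macrophages, 24 hours of chemical exposure. M-CSF quantified by ELISA, with parallel SRB total-protein staining for cytotoxicity; activity fitted relative to DMSO.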

[4] = BSK_IMphg_SRB.Mphg: Macrophage Viability Assessment in the BioMAP Diversity Plus: IMphg Assay (AID 2284295); conditions: primary human endothelial cells with macrophages
Summary of the method: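 Venular endothelial cells co-cultured with macrophages, read 24 h after dosing. Total protein measured by 0.1% SRB staining after 10% TCA fixation, absorbance at 560 nm. Fitted in positive direction against DMSO baseline.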

[5] = read-out: Thrombomodulin, THBD (gene 7056); test: BSK_LPS_Thrombomodulin: BioMAP Diversity Plus: LPS Assay for Thrombomodulin Biomarker Activity (AID 2284296); conditions: primary human HUVEC with PBMC
Summary of the method: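 Human umbilical vein endothelial cells co-cultured with PBMC and stimulated with LPS; cell-surface thrombomodulin measured by ELISA 24 hours after compound. Gain or loss versus DMSO; cytotoxicity checked by SRB staining in parallel cultures.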

CD69, CD69 (gene 969) = test: BSK_LPS_CD69: BioMAP Diversity Plus: LPS Assay for CD69 Biomarker Activity (AID 2284303); conditions: primary human HUVEC with PBMC
Summary of the method: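 Human umbilical vein endothelial cells co-cultured with PBMC under LPS stimulation, chemical exposure 24 h; cell-surface CD69 measured by ELISA and fitted in the positive direction versus DMSO.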

[6] = read-out: E-selectin (Homo sapiens) (UniProt P16581); test: BSK_IMphg_ESelectin: BioMAP Diversity Plus: IMphg Assay for Eselectin Biomarker Activity (AID 2284291); conditions: primary human endothelial cells with macrophages
Summary of the method: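 Human venular endothelial cell–macrophage co-culture, E-selectin measured by ELISA 24 h after chemical dosing. Signal fitted in the positive direction against DMSO as negative control and baseline.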

[7] = read-out: Interleukin-10 (IL10), IL10 (gene 3586); test: BSK_IMphg_IL10: BioMAP Diversity Plus: IMphg Assay for Interleukin-10 (IL10) Biomarker Activity (AID 2284294); conditions: primary human endothelial cells with macrophages
Summary of the method: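 Human venular endothelial cells cocultured with macrophages, dosed 24 h; IL-10 measured by ELISA, activity relative to DMSO. Cytotoxicity assessed in parallel cultures by sulforhodamine B total-protein staining.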

IYD (gene 389434) = test: CCTE_GLTED_hIYD: CCTE's human Iodotyrosine Deiodinase (xIYD) Inhibition Assay, Great Lakes Toxicology and Ecology Division (GLTED) Lab (AID 2284317; active = hit-call score of the fitted dose curve at least 0.9, where 1 is the maximum;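 note: cell-free human IYD enzyme made in baculovirus insect cells; iodide freed from monoiodotyrosine measured by cerium arsenite color change at 420 nm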)
Summary of the method: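 First, recombinant human IYD (baculovirus-insect cells), MIT and chemical incubated 3 h. Next, iodide isolated on Dowex. Finally, Sandell-Kolthoff rate read at 420 nm, with platewise normalization to MNT and solvent controls.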

Measured: AC50

Chain of E-selectin (Homo sapiens) (P16581 whole entry, looked up): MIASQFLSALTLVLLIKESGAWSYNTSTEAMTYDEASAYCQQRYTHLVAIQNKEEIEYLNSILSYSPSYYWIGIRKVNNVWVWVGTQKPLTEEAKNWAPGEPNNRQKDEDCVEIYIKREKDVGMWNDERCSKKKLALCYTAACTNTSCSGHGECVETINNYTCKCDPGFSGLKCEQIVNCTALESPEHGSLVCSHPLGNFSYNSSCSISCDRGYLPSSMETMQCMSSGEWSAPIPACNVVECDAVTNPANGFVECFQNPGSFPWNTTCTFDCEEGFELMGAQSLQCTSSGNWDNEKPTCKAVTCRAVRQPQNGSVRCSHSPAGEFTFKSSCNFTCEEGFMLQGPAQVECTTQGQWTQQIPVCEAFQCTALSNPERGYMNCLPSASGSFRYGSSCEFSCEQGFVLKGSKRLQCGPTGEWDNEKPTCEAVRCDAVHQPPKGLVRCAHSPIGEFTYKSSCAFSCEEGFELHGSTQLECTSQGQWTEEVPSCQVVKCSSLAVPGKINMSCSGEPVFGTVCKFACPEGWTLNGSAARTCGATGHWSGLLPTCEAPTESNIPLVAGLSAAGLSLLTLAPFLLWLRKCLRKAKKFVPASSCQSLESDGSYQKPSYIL

CNS(=O)(=O)C(F)(F)C(F)(F)C(F)(F)C(F)(F)C(F)(F)C(F)(F)C(F)(F)C(F)(F)F
active: [1] 7.96 µM
inactive: [1] | [2] | [3] | [4] | [5] | CD69, CD69 (gene 969)

OC(O)C(F)(F)C(F)(F)F
not listed: [7] | IYD (gene 389434)
inactive: all other assays above

FC(F)(F)C(F)(F)C(F)(F)C(F)(F)C(F)(F)C(F)(F)CC[Si](Cl)(Cl)Cl
active: [1] 0.519 µM | [4] 0.0514 µM
inactive: [1] | [6] | [2] | [3] | [4] | [5] | CD69, CD69 (gene 969)

OCC(F)(F)C(F)(F)C(F)(F)C(F)(F)C(F)(F)C(F)(F)CO
active: [7] 3.34 µM and 5.58 µM
not listed: [6] | IYD (gene 389434)
inactive: all other assays above

O=C(O)C(F)(F)C(F)(F)C(F)(F)C(F)(F)C(F)(F)C(F)(F)C(F)F
active: [1] 0.957 µM
inactive: [1] | [2] | [3] | [7] | [4] | [5] | CD69, CD69 (gene 969)

NS(=O)(=O)C(F)(F)C(F)(F)C(F)(F)C(F)(F)C(F)(F)C(F)(F)F
active: [1] 54.6 µM | [3] 4.34 µM | CD69, CD69 (gene 969) 26 µM and 22.3 µM
inactive: [1] | [2] | [3] | [4] | [5]

O=C(O)C(F)(F)C(F)(F)C(F)(F)OC(F)(C(F)(F)F)C(F)(F)F
not listed: [6] | [7] | IYD (gene 389434)
inactive: all other assays above

O=C(Cl)C(F)(F)C(F)(F)C(F)(F)C(F)(F)C(F)(F)C(F)(F)F
not listed: [6] | [7] | IYD (gene 389434)
inactive: all other assays above

NC(=O)C(F)(F)C(F)(F)C(F)(F)C(F)F
not listed: [6] | [7] | IYD (gene 389434)
inactive: all other assays above

O=S(=O)(OCC(F)(F)F)C(F)(F)C(F)(F)C(F)(F)C(F)(F)F
inactive: [1] | [2] | [3] | [4] | [5]
active: CD69, CD69 (gene 969) 30 µM and 890 nM

COC(F)(C(F)F)C(F)(F)F (configuration not stated)
not listed: [6] | [7] | IYD (gene 389434)
inactive: all other assays above

NC(=O)C(F)(F)C(F)(F)C(F)(F)F
not listed: [6] | [7] | IYD (gene 389434)
inactive: all other assays above

O=C(Cl)C(F)(F)C(F)(F)C(F)(F)C(F)(F)C(F)(F)C(F)(F)C(F)(F)F
not listed: [6] | [7] | IYD (gene 389434)
inactive: all other assays above

CCOC(=O)CC(=O)C(F)(F)C(F)(F)F
not listed: [6] | [7] | IYD (gene 389434)
inactive: all other assays above

O=S(=O)(O)CCC(F)(F)C(F)(F)C(F)(F)C(F)(F)F
not listed: [6] | [7] | IYD (gene 389434)
inactive: all other assays above

NC(=O)C(F)(F)C(F)(F)C(F)(F)C(F)(F)C(F)(F)C(F)(F)C(F)(F)F
not listed: [6] | [7] | IYD (gene 389434)
inactive: all other assays above

CCN=C1C=CC(=C(c2ccc(N(CC)CC)cc2)c2ccc(N(CC)CC)cc2)c2ccccc21
inactive: [5]
active: [1] 677 nM and 195 nM | CD69, CD69 (gene 969) 1.16 µM and 1.01 µM

CCCCCCCCCCCCC[N+](C)(C)Cc1ccccc1
active: IYD (gene 389434) 70.8 µM

OCC(O)CC(F)(F)C(F)(F)C(F)(F)C(F)(F)C(F)(F)C(F)(F)C(F)(F)C(F)(F)F (configuration not stated)
not listed: [6] | [7] | IYD (gene 389434)
inactive: all other assays above

CCCCCCCCCCCCCC[P+](CCCC)(CCCC)CCCC
active: IYD (gene 389434) 97.6 µM

CO[Si](C)(CCC(F)(F)C(F)(F)C(F)(F)C(F)(F)C(F)(F)C(F)(F)F)OC
not listed: [6] | [7] | IYD (gene 389434)
inactive: all other assays above

C=C(C)C(=O)OCC(F)(F)C(F)(F)C(F)(F)C(F)F
not listed: [6] | [7] | IYD (gene 389434)
inactive: all other assays above

CCCCCCCCn1sc(Cl)c(Cl)c1=O
active: IYD (gene 389434) 100 µM

O=C(F)C1(F)C(F)(F)C(F)(F)C(F)(F)C(F)(F)C1(F)F
not listed: [6] | [7] | IYD (gene 389434)
inactive: all other assays above

OCC(F)(F)C(F)(F)C(F)(F)CO
not listed: [6] | [7] | IYD (gene 389434)
inactive: all other assays above

— PubChem BioAssay (EPA / NIEHS)
